Results on 13 molecules are retold here after the supplement of paper PMC10646978.

What all share (settings): modulator concentration 10 µM
Assay [1] deals with RAW-Dual (murine macrophage reporter line). In words: NF-kB reporter (SEAP) activity fold change vs agonist alone; higher = enhanced NF-kB activity. The essentials:
(§1)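 RAW-Dual murine macrophage reporter cells were plated at 50 000 per well in 384-well plates, pin-transferred compound to 10 μM final, and pre-incubated for 1 hour at 37 °C before a PRR agonist was added and the cells incubated overnight. NF-κB activity was read from supernatant SEAP with QUANTI-Blue at 620 nm absorbance, and IRF activity from Lucia luciferase with QUANTI-Luc by luminescence. Each signal was expressed as fold change by dividing by the mean agonist-only control on the same plate. Two replicate plates were averaged, with errors obtained by propagation.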

The test system is the same in assay [2]. In words: IRF reporter (Lucia luciferase) activity fold change vs agonist alone; higher = enhanced IRF activity. The essentials: as §1
Assay [3] has the same test system. In words: viability score (confluency relative to resting cells, overnight) (fraction); higher = more viable, active = viable (0.7 or more). The method in brief:
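In 384-well plates, RAW-Dual macrophages received compound at a final 10 μM overnight. Two confluency masks were then made with IncuCyte software from IncuCyte images of all imaged wells. The viability score is defined as confluency relative to resting cells. Passing the cutoff required both masks to lie above 70% of resting cells.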

The mark [4] stands for this setting: agonist: CpG ODN 1826 0.5 ug/mL.

Each structure is given as a SMILES string. ± gives the standard deviation.

As to `Cc1ccccc1C(=O)N1CC(S(=O)(=O)CC(C)C)C1`, the values for the NF-kB reporter in assay [1] (setting [4]), in assay [1] (agonist: LPS 0.1 ug/mL) and in assay [1] (agonist: MPLA […]) were 0.961 ± 0.082, 0.907 ± 0.076 and 0.854 ± 0.052, respectively. Moreover, the IRF reporter in assay [2] (agonist: 3'3'-cGAMP 10 ug/mL) was determined as 1.04 ± 0.071; in assay [2] (agonist: LPS 0.1 ug/mL), 1.04 ± 0.13; in assay [2] (agonist: MPLA […]) it was 0.899 ± 0.38. For the same molecule, the viability score in assay [3] is 1.02 (active).

For the molecule `Cc1ccc(-n2nnc3c(=O)n(CC(=O)N4CC(C)OC(C)C4)cnc32)cc1Cl` (stereo unspecified), the results for the NF-kB reporter in assay [1] (setting [4]), in assay [1] (agonist: LPS 0.1 ug/mL) and in assay [1] (agonist: MPLA […]) were 1.12 ± 0.096, 1.09 ± 0.089 and 0.885 ± 0.047, respectively. The IRF reporter is 1.09 ± 0.057 in assay [2] (agonist: 3'3'-cGAMP 10 ug/mL), 1.14 ± 0.079 in assay [2] (agonist: LPS 0.1 ug/mL) and 1.14 ± 0.34 in assay [2] (agonist: MPLA […]). Besides, the viability score in assay [3] is 0.976 (active).

For the molecule `CN(C)C/C=C/C(=O)Nc1cc2c(Nc3ccc(F)c(Cl)c3)ncnc2cc1O[C@H]1CCOC1`, the NF-kB reporter in assay [1] (setting [4]) amounted to 0.0842 ± 0.0066; in assay [1] (agonist: LPS 0.1 ug/mL), 0.28 ± 0.053; in assay [1] (agonist: MPLA […]) it was 0.266 ± 0.033. Besides, the IRF reporter in assay [2] (agonist: 3'3'-cGAMP 10 ug/mL) came out at 0.0559 ± 0.0049; in assay [2] (agonist: LPS 0.1 ug/mL), 0.0747 ± 0.015; in assay [2] (agonist: MPLA […]), 0.0463 ± 0.0039. The viability score in assay [3] is 0.56 (inactive).

`O=C(CCc1ccc(O)cc1)c1c(O)cc(O)cc1O`: the NF-kB reporter was determined as 1.06 ± 0.2 in assay [1] (setting [4]), 1.07 ± 0.085 in assay [1] (agonist: LPS 0.1 ug/mL) and 1.13 ± 0.088 in assay [1] (agonist: MPLA […]). The IRF reporter in assay [2] (agonist: 3'3'-cGAMP 10 ug/mL) was determined as 0.768 ± 0.038; in assay [2] (agonist: LPS 0.1 ug/mL) it was 1.03 ± 0.12; in assay [2] (agonist: MPLA […]), 1.23 ± 0.15. Further, in assay [3], the viability score is 0.998 (active).

On to `N=C(N)Nc1ccc(Cl)cc1`, for which the NF-kB reporter in assay [1] (setting [4]) came to 1.02 ± 0.1; in assay [1] (agonist: LPS 0.1 ug/mL) it was 1.05 ± 0.067; in assay [1] (agonist: MPLA […]) it was 0.961 ± 0.042. For the same molecule, the results for the IRF reporter in assay [2] (agonist: 3'3'-cGAMP 10 ug/mL), in assay [2] (agonist: LPS 0.1 ug/mL) and in assay [2] (agonist: MPLA […]) were 0.984 ± 0.08, 0.986 ± 0.058 and 0.885 ± 0.099, respectively. For the same molecule, the viability score in assay [3] was 0.991 (active).

Take `NC12CC3CC(CC(C3)C1)C2`: the NF-kB reporter in assay [1] (setting [4]) amounted to 1.19 ± 0.31; in assay [1] (agonist: LPS 0.1 ug/mL), 1.09 ± 0.066; in assay [1] (agonist: MPLA […]) it was 1.01 ± 0.087. Besides, the IRF reporter in assay [2] (agonist: 3'3'-cGAMP 10 ug/mL) is 0.874 ± 0.061; in assay [2] (agonist: LPS 0.1 ug/mL), 1.13 ± 0.15; in assay [2] (agonist: MPLA […]), 1.06 ± 0.2. In assay [3], the viability score is 0.999 (active).

As for `COc1ccc(CCNC(=O)NCc2nnc3n2CCC(C(F)(F)F)C3)cc1` (stereo unspecified), the figures for the NF-kB reporter in assay [1] (setting [4]), in assay [1] (agonist: LPS 0.1 ug/mL) and in assay [1] (agonist: MPLA […]) were 0.951 ± 0.067, 1.02 ± 0.088 and 0.947 ± 0.072, respectively. Moreover, the IRF reporter was determined as 1.05 ± 0.072 in assay [2] (agonist: 3'3'-cGAMP 10 ug/mL), 1.17 ± 0.07 in assay [2] (agonist: LPS 0.1 ug/mL) and 1.12 ± 0.23 in assay [2] (agonist: MPLA […]). The viability score in assay [3] is 1.01 (active).

Consider `COc1ccc2oc(=O)c(C(=O)Nc3ccc(C(=O)O)cc3)cc2c1`, for which the NF-kB reporter is 0.909 ± 0.054 in assay [1] (setting [4]), 1.02 ± 0.1 in assay [1] (agonist: LPS 0.1 ug/mL) and 0.953 ± 0.08 in assay [1] (agonist: MPLA […]). Besides, the figures for the IRF reporter in assay [2] (agonist: 3'3'-cGAMP 10 ug/mL), in assay [2] (agonist: LPS 0.1 ug/mL) and in assay [2] (agonist: MPLA […]) were 1.08 ± 0.035, 1.17 ± 0.11 and 0.959 ± 0.13, respectively. Further, the viability score in assay [3] is 0.987 (active).

For the molecule `CC(=O)c1ccc(NC(=O)CSc2ccc(-c3ccc4c(c3)OCO4)nn2)cc1`, the results for the NF-kB reporter in assay [1] (setting [4]), in assay [1] (agonist: LPS 0.1 ug/mL) and in assay [1] (agonist: MPLA […]) were 0.846 ± 0.28, 1.04 ± 0.096 and 0.981 ± 0.11, respectively. The IRF reporter in assay [2] (agonist: 3'3'-cGAMP 10 ug/mL) came to 0.955 ± 0.034; in assay [2] (agonist: LPS 0.1 ug/mL) it was 1.02 ± 0.2; in assay [2] (agonist: MPLA […]), 1.03 ± 0.11. For the same molecule, in assay [3], the viability score was 0.99 (active).

For the molecule `CCc1sc2sncc2c1Br`, the NF-kB reporter in assay [1] (setting [4]) turned out to be 0.199 ± 0.022; in assay [1] (agonist: LPS 0.1 ug/mL), 0.817 ± 0.06; in assay [1] (agonist: MPLA […]) it was 1.17 ± 0.11. Further, the IRF reporter in assay [2] (agonist: 3'3'-cGAMP 10 ug/mL) is 0.315 ± 0.014; in assay [2] (agonist: LPS 0.1 ug/mL), 0.713 ± 0.14; in assay [2] (agonist: MPLA […]), 0.549 ± 0.076. For the same molecule, in assay [3], the viability score is 0.895 (active).

For `NC(=O)c1ncn([C@@H]2O[C@H](CO)[C@@H](O)[C@H]2O)c1N`, the NF-kB reporter in assay [1] (setting [4]) came to 1.11 ± 0.086; in assay [1] (agonist: LPS 0.1 ug/mL), 1.03 ± 0.051; in assay [1] (agonist: MPLA […]) it was 1.04 ± 0.041. Further, the IRF reporter in assay [2] (agonist: 3'3'-cGAMP 10 ug/mL) came out at 0.94 ± 0.052; in assay [2] (agonist: LPS 0.1 ug/mL), 0.977 ± 0.089; in assay [2] (agonist: MPLA […]), 0.949 ± 0.12. Also, the viability score in assay [3] is 0.994 (active).

`COc1ccc(C(NC(=O)c2ccccc2F)c2ccc(OC)cc2)cc1`: the NF-kB reporter turned out to be 1.03 ± 0.17 in assay [1] (setting [4]), 1.08 ± 0.093 in assay [1] (agonist: LPS 0.1 ug/mL) and 1.01 ± 0.095 in assay [1] (agonist: MPLA […]). The IRF reporter is 1 ± 0.032 in assay [2] (agonist: 3'3'-cGAMP 10 ug/mL), 1.21 ± 0.27 in assay [2] (agonist: LPS 0.1 ug/mL) and 1.24 ± 0.16 in assay [2] (agonist: MPLA […]). The viability score in assay [3] is 1 (active).

Take `COC(=O)C1=C(C)N(Cc2ccccc2)C(=O)C1`: the NF-kB reporter in assay [1] (setting [4]) amounted to 1.06 ± 0.17; in assay [1] (agonist: LPS 0.1 ug/mL) it was 1.1 ± 0.14; in assay [1] (agonist: MPLA […]), 0.984 ± 0.18. For the same molecule, the IRF reporter in assay [2] (agonist: 3'3'-cGAMP 10 ug/mL) came to 0.96 ± 0.039; in assay [2] (agonist: LPS 0.1 ug/mL) it was 1.32 ± 0.15; in assay [2] (agonist: MPLA […]), 1.42 ± 0.3. The viability score in assay [3] is 0.623 (inactive).
